Results: PubChem BioAssay
Values joined by “and” are separate entries in the source; they are usually repeats but may differ in a detail not shown here. Equal values may be shown once. For some of these results: Entries with a potency or affinity are not part of this list. Active and inactive are the calls of the source. Unless noted, how the calls were made is not given here.

How the values were obtained:
[1] = antimalarial activity against Dd2 strain (AID 2302;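 active means growth inhibition above 50% at the single 2 µM test dose, taken to imply half-maximal potency below 2 µM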;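 further: 0% = DMSO untreated growth and 100% = chloroquine plus artemisinin killed control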); conditions: P. falciparum Dd2 in RBCs, LDH growth readout, 72 h; at 2 µM; stronger effect = higher value
[2] = HepG2 cytotoxicity, primary screen, cytotoxicity control for P. falciparum antimalarial project, cell-based, ATP luminescence (AID 2303;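 active means inhibition above 50%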;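 further: 0% = DMSO wells and 100% = digitonin-killed cells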); conditions: HepG2 viability, 24-48 h, at 10 µM, stronger effect = higher value
[3] = biological target: L-lactate dehydrogenase (Plasmodium falciparum (isolate CDC / Honduras)) (UniProt Q27743); test: PfLDH activity inhibition – cell lysate, 3D7 strain, counter-screen for P. falciparum growth inhibition project (AID 2304);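 further: 0% = vehicle and 100% = reference inhibitor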; conditions: P. falciparum 3D7 crude extract, LDH APAD/NBT absorbance; at 2 µM; stronger effect = higher value
[4] = inhibition of 3D7 malaria parasite growth – strain 3D7 (AID 2306);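 further: 0% = DMSO wells and 100% = chloroquine plus artemisinin control wells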; conditions: P. falciparum 3D7 erythrocytic growth, LDH absorbance, 72 h; at 2 µM; stronger effect = higher value
[5] = biological target: Calcium-dependent protein kinase 1 (Plasmodium falciparum (isolate 3D7)) (UniProt P62344); test: PfCDPK1 kinase inhibitors, biochemical, TCAMS library (AID 1159585; cut-off not given, nearly all actives have IC50 up to about 0.98 µM;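 further: inhibitors leave more ATP so luminescence rises with inhibition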); conditions: recombinant PfCDPK1, Kinase-Glo ATP depletion luminescence
[6] = biological target: Plasmodium falciparum protein kinase 6 (PK6, PF3D7_1337100) (UniProt Q8IDW1); test: PfPK6 kinase inhibitors, biochemical, TCAMS library (AID 1159586); conditions: recombinant PfPK6, Kinase-Glo ATP depletion luminescence
[7] = biological target: Protein kinase 7 (PK7), Plasmodium falciparum 3D7 (PF3D7_0213400) (UniProt Q7YTF7); test: inhibition of Plasmodium PK7 catalytic activity – biochemical, TCAMS antimalarial set, Kinase-Glo luminescence (AID 1159587); conditions: recombinant PfPK7, Kinase-Glo ATP depletion luminescence
[8] = biological target: Calcium-dependent protein kinase 4 (Plasmodium falciparum (isolate 3D7)) (UniProt Q8IBS5); test: PfCDPK4 kinase inhibitors, biochemical, TCAMS library (AID 1159588; cut-off not given, nearly all actives have IC50 up to about 0.91 µM); conditions: recombinant PfCDPK4, Kinase-Glo ATP depletion luminescence
Sequence of Calcium-dependent protein kinase 4 (Plasmodium falciparum (isolate 3D7)) (Q8IBS5 whole entry, looked up): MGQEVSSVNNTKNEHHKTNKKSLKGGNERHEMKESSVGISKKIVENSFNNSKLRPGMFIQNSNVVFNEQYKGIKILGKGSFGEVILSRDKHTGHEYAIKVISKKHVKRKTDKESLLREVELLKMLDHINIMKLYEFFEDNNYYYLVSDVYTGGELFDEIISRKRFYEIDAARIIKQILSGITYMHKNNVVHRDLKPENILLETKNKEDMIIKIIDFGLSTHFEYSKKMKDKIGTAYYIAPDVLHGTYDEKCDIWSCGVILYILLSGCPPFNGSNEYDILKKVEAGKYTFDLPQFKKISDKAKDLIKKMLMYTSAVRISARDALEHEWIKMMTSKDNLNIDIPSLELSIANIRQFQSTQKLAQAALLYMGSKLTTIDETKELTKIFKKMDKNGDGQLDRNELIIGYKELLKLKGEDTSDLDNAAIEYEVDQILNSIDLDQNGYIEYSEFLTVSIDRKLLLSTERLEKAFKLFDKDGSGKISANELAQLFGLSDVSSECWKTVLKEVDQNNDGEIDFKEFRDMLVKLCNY

Sequence of L-lactate dehydrogenase (Plasmodium falciparum (isolate CDC / Honduras)) (Q27743 whole entry, looked up): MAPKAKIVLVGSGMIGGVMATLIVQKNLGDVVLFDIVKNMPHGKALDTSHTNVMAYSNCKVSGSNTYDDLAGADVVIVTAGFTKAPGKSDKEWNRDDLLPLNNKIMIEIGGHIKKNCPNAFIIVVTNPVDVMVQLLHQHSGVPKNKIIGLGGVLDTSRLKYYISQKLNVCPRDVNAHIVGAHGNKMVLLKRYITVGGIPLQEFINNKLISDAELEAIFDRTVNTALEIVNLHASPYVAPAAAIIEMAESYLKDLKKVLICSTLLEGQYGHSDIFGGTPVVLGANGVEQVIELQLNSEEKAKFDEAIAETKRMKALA
Sequence of Protein kinase 7 (PK7), Plasmodium falciparum 3D7 (PF3D7_0213400) (Q7YTF7 1-343): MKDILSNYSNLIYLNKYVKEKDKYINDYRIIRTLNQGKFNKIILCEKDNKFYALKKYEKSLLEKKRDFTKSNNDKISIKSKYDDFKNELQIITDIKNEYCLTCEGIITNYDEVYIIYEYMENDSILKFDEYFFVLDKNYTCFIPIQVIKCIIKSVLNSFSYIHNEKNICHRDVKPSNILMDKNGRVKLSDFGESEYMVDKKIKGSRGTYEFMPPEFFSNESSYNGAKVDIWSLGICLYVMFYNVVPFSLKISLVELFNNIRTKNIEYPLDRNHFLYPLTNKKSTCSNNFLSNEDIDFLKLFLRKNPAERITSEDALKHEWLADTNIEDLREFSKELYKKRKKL
Sequence of Plasmodium falciparum protein kinase 6 (PK6, PF3D7_1337100) (Q8IDW1 1-305): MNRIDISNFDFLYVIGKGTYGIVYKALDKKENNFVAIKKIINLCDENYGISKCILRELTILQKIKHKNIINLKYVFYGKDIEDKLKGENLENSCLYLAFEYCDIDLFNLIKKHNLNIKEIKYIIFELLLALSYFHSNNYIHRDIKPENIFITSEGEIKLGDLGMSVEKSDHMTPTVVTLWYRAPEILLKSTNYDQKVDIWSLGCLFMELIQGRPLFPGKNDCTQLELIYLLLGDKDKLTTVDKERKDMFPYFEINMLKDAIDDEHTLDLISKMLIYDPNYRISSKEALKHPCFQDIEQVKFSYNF
Sequence of Calcium-dependent protein kinase 1 (Plasmodium falciparum (isolate 3D7)) (P62344 whole entry, looked up): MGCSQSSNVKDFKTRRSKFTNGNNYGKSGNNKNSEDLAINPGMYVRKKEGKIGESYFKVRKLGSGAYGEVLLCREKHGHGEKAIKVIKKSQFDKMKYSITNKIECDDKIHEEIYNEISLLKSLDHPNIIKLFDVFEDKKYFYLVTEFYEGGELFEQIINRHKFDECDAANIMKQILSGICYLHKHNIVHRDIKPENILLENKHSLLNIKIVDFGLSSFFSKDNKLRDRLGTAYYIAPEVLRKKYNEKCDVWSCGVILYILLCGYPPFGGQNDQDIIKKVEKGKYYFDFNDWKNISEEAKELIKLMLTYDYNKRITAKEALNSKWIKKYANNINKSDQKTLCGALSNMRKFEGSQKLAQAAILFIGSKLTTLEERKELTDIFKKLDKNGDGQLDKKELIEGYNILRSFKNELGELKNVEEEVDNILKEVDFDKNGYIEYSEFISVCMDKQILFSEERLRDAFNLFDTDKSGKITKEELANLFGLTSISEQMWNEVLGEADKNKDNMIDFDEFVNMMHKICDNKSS

O=C(/C=C/c1ccc(Cl)c(Cl)c1)NC1[C@@H]2CC[C@H]1CC(CN1CCC(c3c[nH]c4ccccc34)CC1)C2 (some centres undefined)
inactive: inhibition [2] 31% | inhibition [3] -2% | outcome [5] | outcome [6] | outcome [7] | outcome [8]
active: growth inhibition [1] 100% | growth inhibition [4] 100%

CN(c1ccnc(Nc2ccc(CS(C)(=O)=O)cc2)n1)C1CCN(Cc2ccccc2)CC1
inactive: growth inhibition [1] 9% | inhibition [2] 10% | inhibition [3] 1% | outcome [5] | outcome [6] | outcome [7] | outcome [8]
active: growth inhibition [4] 83%

O=C(Nc1ccc(Cl)c(Cl)c1)N1CCC(CN2CCC(c3c[nH]c4ccccc34)CC2)CC1
inactive: inhibition [2] 46% | inhibition [3] -2% | outcome [5] | outcome [6] | outcome [7] | outcome [8]
active: growth inhibition [1] 69% | growth inhibition [4] 100%

COC(C(=O)OCCC1CCCN1C)(c1ccccc1)c1ccccc1 (centres undefined)
active: growth inhibition [4] 98%
inactive: growth inhibition [1] 9% | inhibition [2] 6% | inhibition [3] 2% | outcome [5] | outcome [6] | outcome [7] | outcome [8]

CC(=O)N(Cc1ccccc1-c1cccc(CNCCc2ccccc2)c1)C1CCN(Cc2ccccc2)CC1
active: growth inhibition [4] 89%
inactive: growth inhibition [1] 30% | inhibition [2] 19% | inhibition [3] 0% | outcome [5] | outcome [6] | outcome [7] | outcome [8]

Cc1cc(N)nc2ccc(CNCCc3ccccc3Br)cc12
active: growth inhibition [1] 77% | growth inhibition [4] 102%
inactive: inhibition [2] 28% | inhibition [3] 7% | outcome [5] | outcome [6] | outcome [7] | outcome [8]

CC[C@H]1CN2CC[C@H]1C[C@H]2[C@H](O)c1cc(-c2ccc(C)cc2)nc2ccc(OC)cc12
active: growth inhibition [1] 99% | growth inhibition [4] 99%
inactive: inhibition [2] 22% | inhibition [3] 6% | outcome [5] | outcome [6] | outcome [7] | outcome [8]

Cc1[nH]c2cc(Cl)ccc2c1C1=CCN(CCN2CCOc3c(Br)cccc3C2=O)CC1
active: growth inhibition [1] 58% | growth inhibition [4] 90%
inactive: inhibition [2] 1% | inhibition [3] 4% | outcome [5] | outcome [6] | outcome [7] | outcome [8]

CC[C@H]1CN2CC[C@H]1C[C@@H]2[C@@H](O)c1ccnc2ccccc12
active: growth inhibition [4] 98%
inactive: growth inhibition [1] 20% | inhibition [2] 10% | inhibition [3] -4% | outcome [5] | outcome [6] | outcome [7] | outcome [8]

[O-]c1n[n+](C2CCCCC2)no1
inactive: inhibition [2] -13% | inhibition [3] -5% | outcome [5] | outcome [6] | outcome [7] | outcome [8]
active: growth inhibition [1] 82% | growth inhibition [4] 91%

CC(Cc1ccc(SCCSc2ccccc2)cc1)NCC(O)c1cccc(Cl)c1 (centres undefined)
inactive: inhibition [2] 4% | inhibition [3] -7% | outcome [5] | outcome [6] | outcome [7] | outcome [8]
active: growth inhibition [1] 96% | growth inhibition [4] 98%

O=C(c1ccccc1)[C@H]1C[C@@H]1CN1CC=C(c2c[nH]c3ccccc23)CC1
inactive: inhibition [2] 4% | inhibition [3] -6% | outcome [5] | outcome [6] | outcome [7] | outcome [8]
active: growth inhibition [1] 73% | growth inhibition [4] 95%

COc1ccccc1CNCC(O)c1cc(C(F)(F)F)ccc1C(F)(F)F (centres undefined)
active: growth inhibition [1] 95% | growth inhibition [4] 101%
inactive: inhibition [2] 10% | inhibition [3] 5% | outcome [5] | outcome [6] | outcome [7] | outcome [8]

C=C[C@@H]1CN2CC[C@H]1C[C@H]2[C@H](O)c1cc(-c2ccc(Cl)cc2)nc2ccc(OC)cc12
active: growth inhibition [1] 98% | growth inhibition [4] 99%
inactive: inhibition [2] 38% | inhibition [3] 0% | outcome [5] | outcome [6] | outcome [7] | outcome [8]

COc1cc2nc(N(C)C3CCN(Cc4ccccc4)CC3)nc(N)c2cc1OC
inactive: inhibition [2] 19% | inhibition [3] 1% | outcome [5] | outcome [6] | outcome [7] | outcome [8]
active: growth inhibition [1] 93% | growth inhibition [4] 99%

CNCCN(C)C(=O)Oc1c(Br)c(C)nc(C)c1-c1ccc(Oc2ccc(OC(F)(F)F)cc2)cc1
active: growth inhibition [1] 98% | growth inhibition [4] 98%
inactive: inhibition [2] 19% | inhibition [3] 2% | outcome [5] | outcome [6] | outcome [7] | outcome [8]

O=C(NC1CCC(CN2CCC(c3c[nH]c4ccccc34)CC2)CC1)c1cc(-c2ccccc2)c(C(F)(F)F)s1 (centres undefined)
inactive: inhibition [3] 2% | outcome [5] | outcome [6] | outcome [7] | outcome [8]
active: growth inhibition [1] 101% | inhibition [2] 55% | growth inhibition [4] 100%

Cc1cc(N(C)C2CCN(C)CC2)nc(Nc2ccc(Br)cc2)n1
active: growth inhibition [1] 92% | growth inhibition [4] 100%
inactive: inhibition [2] -5% | inhibition [3] 2% | outcome [5] | outcome [6] | outcome [7] | outcome [8]

CN1CC=C(c2csc3ccc(NC(=O)Nc4ccc(-c5ccncc5)c(Cl)c4)cc23)CC1
active: growth inhibition [1] 101% | growth inhibition [4] 102%
inactive: inhibition [2] 10% | inhibition [3] 6% | outcome [5] | outcome [6] | outcome [7] | outcome [8]

CNCCN(C)C(=O)Oc1c(Cl)c(C)nc(C)c1-c1ccc(Oc2ccc(OC(F)(F)F)cc2)cc1
active: growth inhibition [1] 96% | growth inhibition [4] 97%
inactive: inhibition [2] -2% | inhibition [3] -2% | outcome [5] | outcome [6] | outcome [7] | outcome [8]

O=C(/C=C/c1ccc(Cl)c(Cl)c1)NCC1CCC(N2CCC(c3c[nH]c4ccccc34)CC2)CC1 (centres undefined)
inactive: inhibition [2] 48% | inhibition [3] -1% | outcome [5] | outcome [6] | outcome [7] | outcome [8]
active: growth inhibition [1] 95% | growth inhibition [4] 101%

Oc1ccccc1CN1CCC(CCOC(c2ccccc2)c2ccc(Cl)cc2)CC1 (centres undefined)
active: growth inhibition [1] 99% | growth inhibition [4] 97%
inactive: inhibition [2] 19% | inhibition [3] -8% | outcome [5] | outcome [6] | outcome [7] | outcome [8]

O=C(/C=C/c1ccsc1)NC1CCC(CN2CCC(c3c[nH]c4ccccc34)CC2)CC1 (centres undefined)
active: growth inhibition [4] 82%
inactive: growth inhibition [1] 20% | inhibition [2] 29% | inhibition [3] -1% | outcome [5] | outcome [6] | outcome [7] | outcome [8]

COc1cccc(C2(C)CCN(CCCCNC(=O)c3ccc(NC(=O)c4ccc(Cl)cc4)cc3)CC2)c1
inactive: inhibition [2] 19% | inhibition [3] 8% | outcome [5] | outcome [6] | outcome [7] | outcome [8]
active: growth inhibition [1] 72% | growth inhibition [4] 97%

CN(C)CCc1c[nH]c2ccc(C(=O)Nc3ccc(-c4ccncc4)cc3)cc12
active: growth inhibition [4] 99%
inactive: growth inhibition [1] 46% | inhibition [2] 23% | inhibition [3] -7% | outcome [5] | outcome [6] | outcome [7] | outcome [8]

Cn1nc(C(F)(F)F)cc1-c1ccc(C(=O)NC2CCC(CN3CCC(c4c[nH]c5ccccc45)CC3)CC2)s1 (centres undefined)
active: growth inhibition [1] 97% | growth inhibition [4] 101%
inactive: inhibition [2] 45% | inhibition [3] -1% | outcome [5] | outcome [6] | outcome [7] | outcome [8]

CCCCCCCc1cc(=O)c2ccccc2[nH]1
active: growth inhibition [1] 94% | growth inhibition [4] 96%
inactive: inhibition [2] 5% | inhibition [3] 1% | outcome [5] | outcome [6] | outcome [7] | outcome [8]

CCCCC1(NC(=O)[C@H](CC(C)C)Nc2ccc(C#N)c3ccccc23)CCCCC1
active: growth inhibition [4] 96%
inactive: growth inhibition [1] 47% | inhibition [2] 37% | inhibition [3] 5% | outcome [5] | outcome [6] | outcome [7] | outcome [8]

O=C(NC1CCC(CN2CCC(c3c[nH]c4ccccc34)CC2)CC1)c1ccc(-c2ccccc2[N+](=O)[O-])o1 (centres undefined)
active: growth inhibition [4] 100%
inactive: growth inhibition [1] 34% | inhibition [2] 24% | inhibition [3] -2% | outcome [5] | outcome [6] | outcome [7] | outcome [8]

CCCCOC(C(=O)OCC1CCCN1C)(c1ccccc1)c1ccccc1 (centres undefined)
active: growth inhibition [4] 100%
inactive: growth inhibition [1] 2% | inhibition [2] 3% | inhibition [3] 6% | outcome [5] | outcome [6] | outcome [7] | outcome [8]

CC(=O)N(Cc1ccccc1-c1ccc(CNCCc2ccccc2)cc1)C1CCN(Cc2ccccc2)CC1
active: growth inhibition [1] 85% | growth inhibition [4] 101%
inactive: inhibition [2] 24% | inhibition [3] 3% | outcome [5] | outcome [6] | outcome [7] | outcome [8]

CC(Cc1ccc(S(=O)(=O)N(C(C)C)C(C)C)cc1)NCC(O)c1cccc(C(F)(F)F)c1 (centres undefined)
active: growth inhibition [1] 93% | growth inhibition [4] 96%
inactive: inhibition [2] 21% | inhibition [3] 4% | outcome [5] | outcome [6] | outcome [7] | outcome [8]

Cc1ccc(/C=C/C(=O)NC2CCC(CN3CCC(c4c[nH]c5ccccc45)CC3)CC2)cc1C (centres undefined)
active: growth inhibition [1] 71% and 91% | growth inhibition [4] 100% and 101%
inactive: inhibition [2] 23% and 38% | inhibition [3] 8% and 4% | outcome [5] | outcome [6] | outcome [7] | outcome [8]

CCOC(=O)CCCN1C(=O)CN=C(c2ccccc2)c2cc(Cl)ccc21
active: inhibition [2] 54% | growth inhibition [4] 97%
inactive: growth inhibition [1] 47% | inhibition [3] -8% | outcome [5] | outcome [6] | outcome [7] | outcome [8]

CCOC(=O)c1c(CN2CCN(C)CC2)n(Cc2ccccc2)c2cc(Br)c(O)cc12
inactive: growth inhibition [1] 46% | inhibition [2] 11% | inhibition [3] -5% | outcome [5] | outcome [6] | outcome [7] | outcome [8]
active: growth inhibition [4] 100%

CO/C(=C\C=C\c1cc2cc(Cl)c(Cl)cc2[nH]1)C(=O)N[C@H]1CN2CCC1CC2
inactive: growth inhibition [1] 36% | inhibition [2] 43% | inhibition [3] -2% | outcome [5] | outcome [6] | outcome [7] | outcome [8]
active: growth inhibition [4] 82%

Cc1cc(O)cc2c(C3CCN(CC4CCN(C(=O)/C=C/c5ccc(Cl)c(Cl)c5)CC4)CC3)c[nH]c12
inactive: inhibition [2] 33% | inhibition [3] 3% | outcome [5] | outcome [6] | outcome [7] | outcome [8]
active: growth inhibition [1] 100% | growth inhibition [4] 101%

CCOc1ccc(CN(CCc2ccc3c(c2)OCO3)Cc2cc(OC)ccc2O)cc1
active: growth inhibition [1] 88% | growth inhibition [4] 96%
inactive: inhibition [2] 3% | inhibition [3] -4% | outcome [5] | outcome [6] | outcome [7] | outcome [8]
